The campaign covered roughly 85,000 compounds. About 440 (0.52%) showed an effect of 50% or more. The entries come from a sample that favours strong results as a whole.
Experiment: In vitro enzyme assay to detect hydrolysis of chlorophenol red-beta-D-[…] directly proportional to the number of Toxoplasma stably expressing beta-galactosidase
Format: functional, organism-based, Toxoplasma gondii
Set-up: scale not given: in the data most compounds retested in dose-response had high values

| SMILES | Percent Effect (50 µM) | Percent Effect (10 µM) |
| --- | --- | --- |
| Cc1ccc(CN(CCCn2ccnc2)Cc2c(F)cccc2F)s1.O=C(O)CC(O)(CC(=O)O)C(=O)O |  | 36.95% |
| Cc1nn(C)c(C)c1CC(=O)NCCc1ccccn1 | -1.397% |  |
| CNCC(=O)Nc1cc(F)cc(F)c1 | 12.71% |  |
| Clc1ccccc1C1(c2ccnc(CC3CC3)n2)CCNCC1 |  | 35.91% |
| COCc1ccccc1C(=O)N1CCCC(O)C1 (configuration not stated) | 58.79% |  |
| Cc1ccc(O)c(CN(CCCn2ccnc2)Cc2ccc(C)s2)c1.O=C(O)CC(O)(CC(=O)O)C(=O)O |  | 4.169% |
| O=C(NCC1CCCO1)c1cnn2cccnc12 (configuration not stated) | -4.539% |  |
| COCC(=O)N1CCN(CCC(C)C)CC1 | 7.319% |  |
| Cc1cc(C)c(C(=O)NC2CCCc3nc(N(C)C)ncc32)cc1C (configuration not stated) |  | 19.3% |
| CN1CCN(Cc2c(-c3ccco3)[nH]c3ncccc23)CC1 |  | 84.72% |
| OC1(Cc2ccccc2F)CCNCC1 | -5.436% |  |
| CCS(=O)(=O)CCN(C)C(=O)Nc1cc(F)cc(Cl)c1 | 0.02752% |  |
| c1ccc(-c2nn3c(CN4CCOCC4)nnc3s2)nc1 |  | 71.31% |
| CCN(CC)S(=O)(=O)c1cc2c3c(c1)c(C)cc(=O)n3CC2 |  | -2.001% |
| CCN(CC(C)C#N)C(=O)c1sccc1C (configuration not stated) | 16.85% |  |
| CC1(C)CNC(=O)c2nc(CCN3CCCC3)[nH]c2C1 | -0.3782% |  |
| CC1CCN(C(=O)Cn2cncc(Br)c2=O)CC1 | 8.773% |  |
| Cc1cccnc1[C@]1(O)CC[C@H]2CN(Cc3cccc(Cl)c3Cl)C[C@H]21.O=C(O)CC(O)(CC(=O)O)C(=O)O |  | 10.13% |
| NC1CCN(C(=O)Nc2ccccc2)C1 (configuration not stated) | 93.84% |  |
| CN(C)C(=O)c1ccc2ncnc(N3CCCC3)c2c1 | -3.186% |  |
| CCCN1CCC(C(N)=O)CC1 | -22.14% |  |
| CC(=O)N(C)C1CCNCC1 | -2.944% |  |
| NCC(=O)c1ccncc1 | -6.113% |  |
| CC(C)CCC(=O)N1CCNCC1 | -1.153% |  |

| SMILES | Percent Effect (50 µM) | Percent Effect (10 µM) |
| --- | --- | --- |
| OC1(Cc2ccccc2F)CCNC1 (configuration not stated) | 78.69% |  |
| CN1CCc2[nH]nc(C(=O)N3CCC4(CCCO4)CC3)c2C1 |  | 1.903% |
| Cc1n[nH]c(C)c1C(NC(N)=O)c1ccccc1 (configuration not stated) | 2.289% |  |
| CCCc1nc(NCCCn2cccn2)c2c(n1)c(C)nn2CC |  | 20.81% |
| O=C(NCc1n[nH]c(=O)[nH]1)C1COc2ccccc21 (configuration not stated) | -1.703% |  |
| O=C(NCCN1CCOCC1)c1ccc(-n2ccc3ccccc32)s1 |  | -1.22% |
| CC(O)CN1CCN(Cc2cccc(C(=O)N(C)C)c2)CC1 (configuration not stated) |  | 5.816% |
| OC1(CNCCOCc2ccc(Cl)cc2)CCCNC1 (configuration not stated) | 57.1% |  |
| Cc1cccc(CC(=O)NCC2CCCNC2)c1 (configuration not stated) | -6.216% |  |
| NC(=O)c1ccc(CNC2CC2)c(F)c1 | -8.127% |  |
| CCCC(C)C(=O)N1CCOCC1 (configuration not stated) | -3.427% |  |
| CNC(=O)NC(=O)CSc1ccccc1F | -1.003% |  |
| CCCc1nc(NCCCO)c2c(n1)c(C)nn2CC |  | 3.108% |
| CC1CCCN(CCCN)C1 (configuration not stated) | 8.539% |  |
| NC(=O)C1CCCN1C(=O)C1CCNCC1 (configuration not stated) | -2.32% |  |
| NC(=O)C[C@@H](N)c1ccccc1Cl | 50.18% |  |
| CCC(C)NC(=O)NC1CCN(c2ccccn2)CC1 (configuration not stated) | -18.28% |  |
| Cc1ncc(CN2CCOC(c3ccc(-c4cc[nH]n4)cn3)C2)s1 (configuration not stated) |  | -16.2% |
| O=C(c1ccc(O)nc1)N1CCN(C(=O)c2ccc(F)c(F)c2)CC1 |  | 5.066% |
| Clc1ccc(CSc2cnn[nH]2)s1 | -14.75% |  |
| CC1(C)CCN(C(=O)Nc2ccsc2)CCS1(=O)=O | 14.26% |  |
| CCn1cc(CN(C)S(=O)(=O)c2ccc(C(C)C)cc2)cn1 |  | 71.72% |
| O=C(Cc1cccs1)N1CCNCC1 | 1.272% |  |
| Nc1ccn(-c2ccc(C(F)(F)F)cn2)n1 | 9.315% |  |

| SMILES | Percent Effect (50 µM) | Percent Effect (10 µM) |
| --- | --- | --- |
| NS(=O)(=O)c1cccnc1NC1CCc2ccccc21 (configuration not stated) | 16.24% |  |
| CCN(CCN(C)C)C(=O)c1cn(CCN)nn1 | 2.797% |  |
| CN(C)C(=O)CNC(CC(F)(F)F)c1ccc(F)cc1 (configuration not stated) |  | 4.779% |
| Cc1nc(-n2nc(C3CC3)cc2NC(=O)C(C)C)[nH]c(=O)c1C |  | 79.17% |
| Cc1ccc(Br)c(NCC(=O)N2CCOCC2)c1 | 6.776% |  |
| CN(C)Cc1cccc(C(=O)N[C@@H]2CCOC[C@H]2O)c1 | -6.19% |  |
| CCN1CCN(S(=O)(=O)c2c(F)cccc2F)CC1 | -8.353% |  |
| COc1ccc(C(C)N(C)Cc2c(C(C)C)[nH]c3ncccc23)cc1 (configuration not stated) |  | -0.3537% |
| CC1(C)CN(c2nccnc2C#N)CCS1(=O)=O | -1.06% |  |
| O=C(CCN1C(=O)CCC1=O)OCCc1cccs1 | -8.658% |  |
| O=C(COc1ccc2c(c1)CCC2)NCc1ccco1 |  | 52.59% |
| Cc1nc(C2(O)CCCNCC2)sc1CCOc1ccccc1.Cl (configuration not stated) |  | -8.75% |
| CCOc1ncccc1C(=O)N1CCCN(C)CC1 | 3.231% |  |
| Cc1ncc(CNCCO)c2cc(C(=O)c3ccc(Br)cc3)oc12.Cl |  | 76.96% |
| COc1ccc2ccccc2c1CNCC1CCS(=O)(=O)C1.Cl (configuration not stated) |  | -11.16% |
| CC(C)S(=O)(=O)N1CCN(C(=O)c2cnn(C)c2Cl)CC1 |  | 63.23% |
| Cc1cc(C(=O)N(C)Cc2cccs2)nc(N2CCCC2)n1 |  | 6.801% |
| CSC(C)C(=O)Nc1ccc(Cl)c(C(=O)N(C)C)c1 (configuration not stated) | 8.458% |  |
| OC1(Cc2ccccn2)CCNCC1 | -0.4203% |  |
| c1ccc(C2=NOC3(CCN(Cc4c[nH]c5ccccc45)CC3)C2)cc1 |  | 73.52% |
| COC(=O)c1ccc(NC(C)=O)cc1 | 6.6% |  |
| CCN(CC)c1nc(Nc2cccc(C(C)O)c2)nc2ccccc12 (configuration not stated) |  | 95.47% |
| CCC(N)c1cnn(CC)c1 (configuration not stated) | -19.44% |  |
| NCC(CO)Cc1ccc(F)c(F)c1 (configuration not stated) | 20.05% |  |

| SMILES | Percent Effect (50 µM) | Percent Effect (10 µM) |
| --- | --- | --- |
| CC(=O)NCCCS(=O)(=O)c1ncccc1Cl | 60.86% |  |
| CCc1ccccc1-n1c(CNC)n[nH]c1=O | 9.34% |  |
| Cc1oc(C(C)C)cc1C(=O)N1CCN(c2cnn(C)c(=O)c2)CC1 |  | 15.5% |
| CN(C)c1ncccc1CNC(=O)c1ccoc1 | -3.271% |  |
| Cc1n[nH]c(SCCNC(=O)CC2C=CS(=O)(=O)C2)n1 (configuration not stated) | 9.381% |  |
| CN(C)c1ncc2c(n1)CCCC2NC(=O)C1CC1 (configuration not stated) |  | 7.926% |
| CCN1CCCC1CNC(=O)c1cccc(OC)c1 (configuration not stated) | 4.98% |  |
| O=S(=O)(NCCC(O)c1cccs1)c1ccccc1 (configuration not stated) |  | 0.7722% |
| O=C(NCCOCCO)c1cn2ccsc2n1 | 19.68% |  |
| CC(CO)CNC(=O)c1cnc(OC(C)C)c(Cl)c1 (configuration not stated) | 9.037% |  |
| CN(C)S(=O)(=O)c1ccc(-c2nc(C#N)c(NC(C)(C)C)o2)o1.Cl |  | 91.6% |
| CC(C)(CO)NCC(O)c1cccc(F)c1 (configuration not stated) | 95.56% |  |
| Cc1nc(CC(=O)NCc2csc(N3CCCC3)n2)cs1 |  | -6.671% |
| O=C(Nc1ccc(Br)cn1)C1CCCNC1 (configuration not stated) | 56.99% |  |
| CCc1ncc(C(=O)N2CCOCC2CC(=O)c2ccccc2)s1 (configuration not stated) |  | 3.663% |
| Cn1cc(CN(C(=O)c2ccc(N)nc2)C2CC2)cn1 | 96.08% |  |
| Cc1ccccc1-c1nnn(CC(O)CC(F)(F)F)n1 (configuration not stated) | -8.034% |  |
| CCCc1cc(C(=O)NCCC2=CCCCC2)[nH]n1 |  | 32.61% |
| CCOCCCNc1cc(C)nn2cnnc12 |  | 66.33% |
| NCc1ccc(OCC(F)F)cc1 | -2.459% |  |
| COc1ccc(CSc2nnc(N)[nH]2)c(Cl)c1 | 2.455% |  |
| OCc1nncn1-c1ccccc1 | 12.09% |  |
| O=C(COc1cccc(Cl)c1)N1CCOCC1c1ncon1 (configuration not stated) |  | 37.28% |
| CN1CCC(NC(=O)c2ccc3ncccc3c2)C1=O (configuration not stated) | 1.515% |  |

| SMILES | Percent Effect (50 µM) | Percent Effect (10 µM) |
| --- | --- | --- |
| CC(Nc1ncnc2c1cnn2C)c1ccncc1 (configuration not stated) | 10.45% |  |
| COc1cc(Br)cnc1C#N | -14.47% |  |
| CCOc1ccccc1Nc1nc2c(C)nn(C)c2c(=O)n1C |  | 17.23% |
| Cc1nc(-n2nc(-c3cccs3)cc2N)[nH]c(=O)c1C |  | 4.893% |
| CCCn1nc2c(cc1=O)CN(c1ncnc3sccc13)CC2 |  | 8.636% |
| O=C(NCCN1CCCC1)Nc1cccc2cn[nH]c12 | -2.677% |  |
| CS(=O)(=O)N1CCC(CN)C1 (configuration not stated) | 0.02635% |  |
| OC(c1ccccc1)C1CCNCC1 (configuration not stated) | -7.409% |  |
| CC(=O)Nc1ncc(S(=O)(=O)Nc2cccc(C)c2)s1 |  | 60.94% |
| COCCCNC(=O)Nc1cnn(C)c1 | 3.712% |  |
| Cc1cccc(C)c1OCC(=O)N1CCOCC1c1ncon1 (configuration not stated) |  | 56.8% |
| COc1cc(CN)cc(Br)c1OC | 0.1756% |  |
| CNC(=O)[C@@H]1CSCN1c1ccc(C(F)(F)F)cn1 | 98.68% |  |
| Cc1noc(C(C)Nc2ccc3c(c2)CCC(=O)N3)n1 (configuration not stated) | -14.26% |  |
| Cc1ccc(-c2cc(C(=O)NCCN3CCOCC3)n[nH]2)s1 |  | 27.02% |
| CC(=O)Nc1cccc([C@H]2C[C@@H](NC(C)=O)CCO2)c1 |  | -4.369% |
| O=C(c1cc(Cl)ccc1O)N1CCOCC1 | 6.297% |  |
| Cc1c(S(=O)(=O)Nc2cccc(F)c2)cnn1C | -8.725% |  |
| CN(C)CCCNCCC(c1ccccc1)C1CCOC(C)(C)C1.O=C(O)C(=O)O (configuration not stated) |  | 13.16% |
| Cc1ccc2[nH]c(CN3CCC(O)C3)cc(=O)c2c1 (configuration not stated) | -10.62% |  |
| NCC(CO)Cc1ccsc1 (configuration not stated) | -1.079% |  |
